Inhibition data for 64 molecules are collected here from PubChem BioAssay AID1209 (Sanford-Burnham Center for Chemical Genomics, 2008).

Hit rate of the full screen: of about 190,000 compounds, about 810 (0.43%) were called active. The sample holds actives, similar compounds and a random draw of the others, so the mix is not that of the screen. A number with no mark means an inactive call. Cut-off read from the data, not from the text of the source: active = inhibition above about 50%; inactive = the rest.

For orientation: inhibition means the relative decrease from the control value, in per cent.

For this assay, the target named is Mannose-6-phosphate isomerase (Homo sapiens) (UniProt P34949). Briefly: MPI enzyme activity inhibition – biochemical, fluorescence intensity, coupled assay, primary screen (AID 1209).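 Note: plate controls were DMSO vehicle for no effect and wells lacking substrate for full effect.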 To be noted: purified PMI enzyme, at 20 µM, hits give high values.
Chain of Mannose-6-phosphate isomerase (Homo sapiens) (P34949 whole entry, looked up): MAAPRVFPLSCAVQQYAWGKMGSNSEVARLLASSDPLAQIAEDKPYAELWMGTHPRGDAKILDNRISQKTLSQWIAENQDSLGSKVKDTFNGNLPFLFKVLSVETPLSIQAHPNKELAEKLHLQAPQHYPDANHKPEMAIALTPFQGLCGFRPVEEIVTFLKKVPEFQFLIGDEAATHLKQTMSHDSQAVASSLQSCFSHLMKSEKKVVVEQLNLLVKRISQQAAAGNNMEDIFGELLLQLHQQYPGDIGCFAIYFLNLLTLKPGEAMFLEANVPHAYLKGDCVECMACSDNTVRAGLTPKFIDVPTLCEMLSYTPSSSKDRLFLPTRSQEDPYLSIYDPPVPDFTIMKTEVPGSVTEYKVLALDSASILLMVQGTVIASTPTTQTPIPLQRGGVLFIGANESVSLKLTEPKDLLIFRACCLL
As to `COc1cccc(NC(=O)C2CC(=O)n3cnnc3S2)c1` (centres undefined), the inhibition is 51.1% (active). To `COc1ccc(C2CC(c3ccccc3)=NN2C(=S)Nc2ccccc2)cc1` (centres undefined) belongs 9.4%; to `CN1C(=O)C(Cl)(Cl)C(=O)c2ccccc21`, 77.4% (active). To `Cc1cc(C)c(C(=O)COC(=O)Cn2cnnn2)cc1C` belongs -10.7%. To `COc1ccc(OC)c(NS(=O)(=O)c2ccc(NC(=O)c3ccc(NS(C)(=O)=O)cc3)cc2)c1` belongs 1.4%.

For the molecule `CCOC(=O)N1CCN(Cc2cc(Cl)c3cccnc3c2O)CC1`, the inhibition was 54.9% (active). As for `COc1ccc(C2=Nn3c(nnc3-c3ccco3)SC2)cc1`, the figure is -15.3%; as for `CC(=O)Nc1ccc(C2=NN(Cc3nnc(-c4ccccc4)o3)C(=O)SC2)cc1`, 2.2%. To `CC(=O)N1CCc2c(sc(NC(=O)c3ccc4c(c3)OCCO4)c2C#N)C1` belongs 18.2%; to `CCCC(=O)N1c2ccccc2C(=C2SC(C(=O)OC)=C(C(=O)OC)S2)C(=S)C1(C)C`, 62.1% (active).

With `COc1ccc2c(c1)-c1nc(/N=C/c3ccc(O)cc3)sc1CC2`, the inhibition is 80.2% (active).

In the case of `COC(=O)c1nc(-c2ccccc2)oc1N1CCOCC1`, the inhibition was -4.7%. Take `CC(C)(CO)NC(=O)CC1C(=O)NCCN1CC(c1ccccc1)c1ccccc1` (centres undefined): the inhibition was -1.4%.

For `COc1ccc(C(=O)N/N=C(\C)CC(=O)N2CCN(C=O)CC2)cc1`, the inhibition was 5.1%. For `O=C(CSc1nnc2ccccn12)NNC(=O)c1ccccc1`, the inhibition was -2.1%. Turning to `CCS(=O)(=O)c1ccc(O)c(NC(=O)COc2ccc(OC)cc2)c1`, the inhibition is 9.9%. As for `Cc1ccc(NCc2ccc(O)c3ncccc23)cc1`, the figure is 50.8% (active). Take `O=C(O)c1cccnc1SC1CC(=O)N(CCc2ccccc2)C1=O` (centres undefined): the inhibition is 3.4%.

On to `CCN1/C(=C/c2ccc3ccccc3[n+]2CC)C=Cc2ccccc21`, for which the inhibition was 15.5%.

`CCOC(=O)c1[nH]c2ccc(OC)cc2c1NC(=O)/C=C/c1ccc2c(c1)OCO2`: the inhibition is -2.7%. As for `O=c1[nH]c2ccc(Cl)cc2c(-c2ccccc2)c1SC(=S)N1CCCCC1`, the figure is 0.2%; as for `CCOc1cccc(OCCOCCOc2ccccc2C(C)=O)c1`, 4.1%; as for `CCN(CC1COc2ccccc2O1)C(=S)Nc1ccccc1` (centres undefined), 11.9%. To `COCCNC(=O)C(c1cccs1)N(C(=O)Cn1nnc2ccccc21)c1cccc(C(C)=O)c1` (centres undefined) belongs -2.6%; to `CCN1CCN(S(=O)(=O)c2cc(OCC(=O)NC3CCCCC3)c(C)cc2Cl)CC1`, 11.7%; to `CCc1nnc(NC(=O)CSc2nnc(CNc3ccc(Cl)cc3)o2)s1`, 9.1%. Regarding `COC(=O)CCC(=O)Nc1cc(S(=O)(=O)Nc2ccc(Cl)cc2)ccc1N1CCOCC1`, the inhibition is 21.8%.

Consider `COc1ccc(-n2c(N)c(C(=O)NCC3CCCO3)sc2=S)cc1` (centres undefined), for which the inhibition is 6%. To `O=C(c1cccnc1)N1N=C(C2CCCCC2)CC1(O)C(F)(F)F` (centres undefined) belongs -7.1%; to `O=C(Nc1ccc(S(=O)(=O)N2CCOCC2)cc1)c1ccc2c(c1)S(=O)(=O)c1ccccc1C2=O`, -4.6%. Consider `Cc1cc(C)n(-c2nc3ccccc3n3cnnc23)n1`, for which the inhibition is -2.9%.

As for `CCc1ccc(NC(=O)c2ccccc2SC)cc1`, the inhibition is 7.2%. As for `CCOC(=O)C1=C(Cc2ccc(OC)cc2)C(=O)c2ccccc2C1=O`, the figure is 22.9%; as for `NC(=S)N/N=C/c1ccccc1[N+](=O)[O-]`, 24.6%.

Turning to `NS(=O)(=O)c1ccc(NC(=O)COC(=O)/C=C/c2ccc([N+](=O)[O-])cc2)cc1`, the inhibition is -1.2%. In the case of `CCn1c2ccccc2c2nc3cc(C(=O)O)ccc3nc21`, the inhibition was 6.3%.

As to `COc1cc(CNc2ccc(N3CCOCC3)cc2)cc(Br)c1OC`, the inhibition was -0.4%. As for `Cc1oc2c(C)c(O)ccc2c(=O)c1-c1cnn(-c2ccccc2)c1`, the figure is -14.8%; as for `Cc1onc(-c2ccccc2Cl)c1C(=O)NC(=S)NCCc1ccccc1`, 11.7%; as for `Nc1ccc(SCC(=O)Nc2cccc([N+](=O)[O-])c2)cc1`, -7.1%. To `c1ccc(Cc2nnc3n2N=C(c2ccccc2)CS3)cc1` belongs 13.3%; to `O=C(CSc1nc2c(sc3ccccc32)c(=O)n1Cc1ccccc1)NCC1CCCO1` (centres undefined), 15.3%; to `CC[n+]1ccc(/C=C/c2ccc(N(C)C)cc2)c2ccccc21`, 1%. As for `O=C(Cc1ccc(Cl)cc1Cl)NCC1(N2CCOCC2)CCCCC1`, the figure is 14.5%. For the molecule `CC(=O)c1cc2c(=O)c3cc(C)ccc3oc2nc1C`, the inhibition was 3.2%. On to `COC(=O)c1ccc2c(c1)C(C)(C)C(/C=C/c1ccccc1O)=[N+]2C`, for which the inhibition was 39.9%. As for `Cc1noc(C)c1C(=O)OCC(=O)C12CC3CC(CC(C3)C1)C2`, the figure is 100% (active); as for `COC(=O)c1nn(-c2ccccc2)c(=O)cc1Oc1ccc(Cl)cc1`, -15.5%; as for `Cc1cc(C)n2nc(SCC(=O)c3cc(C)n(CC4CCCO4)c3C)nc2n1` (centres undefined), -13.5%. In the case of `COc1ccc(C2CC(=O)N3CN(Cc4ccco4)CSC3=C2C#N)cc1` (centres undefined), the inhibition was 59.1% (active). As for `S=c1[nH]nc(C2COc3ccccc3O2)o1` (centres undefined), the figure is -16.3%; as for `O=C(/C=C/c1ccco1)N1CCN(S(=O)(=O)/C=C/c2ccccc2)CC1`, -3.5%; as for `O=Cc1ccc(O)c(O)c1`, 25.6%. As for `O=S(=O)(Nc1ccc(N2CCCCC2)cc1)c1ccccc1`, the figure is 17%; as for `CCOc1ccc(NC(=S)Nc2cccc3cnccc23)cc1`, 64.9% (active). Take `CCN1CCN(S(=O)(=O)Cc2ccccc2)CC1`: the inhibition was -0.2%. To `Oc1ccc2ccccc2c1/C=N/c1nc2c(s1)CCCC2` belongs 45.8%. As for `NC(=O)CNc1n[nH]c(=S)[nH]c1=O`, the figure is -27.7%. To `COc1ccc(OC)c(C2CC(=O)N3CN(c4ccccc4)CSC3=C2C#N)c1` (centres undefined) belongs 2.2%; to `Cc1ccc(SCCC(=O)NCCSCc2ccco2)cc1`, 7.9%.

For the molecule `CC(=O)c1nnn(-c2ccc([N+](=O)[O-])cc2C)c1C`, the inhibition is -15.2%. To `CCN=c1scc(C)n1/N=C/c1ccsc1` belongs -6.7%; to `CCOC(=O)c1ccccc1Nc1cc(C)nc2nc(C)nn12`, 5.5%; to `CCOc1ccc(/C=C2\SC(=S)NC2=O)cc1OC`, -12%.
